Assay [1] can be described thus: stimulators of nuclear beta-catenin in C2C12, primary screen, imaging, WNT3A-conditioned medium, mouse C2C12, NPC library (AID 1117326; in the data active = nuclear beta-catenin stimulation mostly above about 4.2%, no sharp cut-off; inactive = mostly below about 10%; also: reference of the scale not given here). The conditions noted are these: stronger effect = higher value.
Assay [2] can be described thus: stimulators of insulin release from INS-1E, primary screen, cell-based, 5 mM glucose, NPC library (AID 1117329;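 active = compound raises insulin release from rat beta cells at 5 mM glucose, no numeric limit stated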; also: reference of the scale not given here). The note with it: rat INS-1E insulin secretion, at 10 µM, stronger effect = higher value.
A short description of assay [3]: growth inhibition of GSK3B-pretreated HCT116 cells – cell-based, CellTiter-Glo, 0.2 to 20 µM (AID 1117336;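 active = compounds lowering colon cancer cell viability after pretreatment blocking the GSK3B kinase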). The note with it: HCT116 viability after GSK3B inhibitor, at 20 µM, stronger effect = higher value.
Assay [4] is described as follows: inhibition of endothelial tube formation, primary screen, imaging, VEGF stimulated, CD31 staining, tube area, NPC library (AID 1117340;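 active = compound that reduces growth-factor-driven endothelial tube area in a mixed cell culture, no cutoff stated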). The conditions noted are these: VEGF-stimulated ADSC/ECFC co-culture, at 10 µM, stronger effect = higher value.
Assay [5] in a line: glucagon-like peptide 1 release enhancers, primary assay, NCI-H716 cell line, NPC library (AID 1117341;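 active = compound raises GLP1 secretion from the human gut endocrine cells, with no numeric limit stated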; also: reference of the scale not given here). The conditions noted are these: NCI-H716 cells, at 10 µM, stronger effect = higher value.
A short description of assay [6]: HCT116 colon cancer cell growth inhibition, primary screen, CellTiter-Glo luminescence, NPC library (AID 1117342;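 active = compounds that lower survival of HCT116 colon cancer cells in the luminescence readout, no numeric limit stated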). The note with it: at 20 µM (top of the series). For orientation: In ATP-based viability assays light output follows the ATP content of the culture.
A short description of assay [7]: CellTiter-Glo luminescent readout of SW480 viability loss, NPC library primary (AID 1117343;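 active = compounds that lower viability of the colon cancer cells in the luminescence readout, with no numeric limit stated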). The note with it: CellTiter-Glo luminescence; at 20 µM (top of the series) unless noted.
Assay [8] can be described thus: decreased DLD-1 cellular survival, CellTiter-Glo luminescent readout, NPC compound collection, primary HTS (AID 1117346;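 active = compounds that lower survival of DLD-1 colon cancer cells in the luminescence readout, no cutoff given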). The conditions noted are these: DLD-1 viability, CellTiter-Glo luminescence; at 20 µM (top of the series).
A short description of assay [9]: growth inhibition of DIPG glioma cells, dose response, cell-based, SU-DIPG-XVII, MIPE5.0, CellTiter-Glo, qHTS (AID 1347060).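 As to AC50: cells exposed to compound for 48 hours before viability readout.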 The note with it: SU-DIPG-XVII viability, CellTiter-Glo ATP luminescence.
A short description of assay [10]: growth inhibition of DIPG glioma cells, dose response, cell-based, SU-DIPG-XIII, MIPE4.0, CellTiter-Glo, qHTS (AID 1347061; cut-off not given, nearly all actives have AC50 up to about 37 µM;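 also: cells exposed to compound for 48 hours before readout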). The conditions noted are these: SU-DIPG-XIII viability, CellTiter-Glo ATP luminescence.
A short description of assay [11]: viability loss in pontine glioma line – cell-based, SU-DIPG-XXV, MIPE5.0, CellTiter-Glo, qHTS, dose response (AID 1347065).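 Also: cells exposed to compound for 48 hours before ATP readout.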 The conditions noted are these: CellTiter-Glo ATP luminescence.
Assay [12] in a line: SU-DIPG-VI glioma cell viability, MIPE4.0 library, CellTiter-Glo luminescence, qHTS (AID 1347066; cut-off not given, nearly all actives have AC50 up to about 30 µM;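 also: cells exposed to compound for 48 hours before readout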). The conditions noted are these: CellTiter-Glo ATP luminescence.
Assay [13] in a line: SU-DIPG-XXV glioma cell viability, MIPE5.0 library, qHTS (AID 1347068; cut-off not given, nearly all actives have IC50 up to about 30 µM). (In qHTS, concentration-response curves come from the screen itself.)
Assay [14] in a line: sensitizers of A549 cells to miR-34 induction, primary screen, imaging, A549 dox-inducible miR-34, nuclei and caspase counts (AID 1347080;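 active = compounds whose cell count with miR-34 switched on is under 0.7 times the count with it off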). The note with it: A549 miR-34 inducible, Hoechst nuclei count, 48 h.
Assay [15] in a line: survival rescue of mitochondrial mutant cells in low glucose, primary screen, MELAS cybrids, Rieske KO mouse fibroblasts, CellTiter-Glo (AID 1508586;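 active = mean z-score across replicates of 1.96 or higher in either the MELAS or the Rieske mutant cell line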;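 also: z relative to plate mean and SD of compound and empty wells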).
Assay [16] can be described thus: viability rescue of complex I mutant cybrids, primary screen, cell-based, galactose medium, ATP luminescence (AID 1645843;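 active = z-score of at least 1.8 in each of two replicates, scored against plate mean and spread of sample wells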;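 also: positive z means more ATP and so rescue of galactose-driven cybrid death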). The note with it: complex I mutant cybrid cells, 72 h, stronger effect = higher value.
A short description of assay [17]: growth inhibition of DIPG glioma cells, dose response, cell-based, JHH-DIPG-1, MIPE4.0, CellTiter-Glo, qHTS (AID 1347062; cut-off not given, nearly all actives have AC50 up to about 27 µM). The note with it: JHH-DIPG-1 viability, CellTiter-Glo ATP luminescence.
Where [18] appears, read: stronger effect = lower value, cell number ratio, induced over uninduced.
Setting [19] is: measured here: relative caspase fold change +Dox/-Dox.
Where [20] appears, read: measured here: total cells with miR-34 induction, stronger effect = lower value.
Setting [21] is: measured here: total cells without miR-34 induction.
[22] abbreviates: MELAS cybrid survival, CellTiter-Glo 48 h, stronger effect = higher value.
Setting [23] is: Rieske KO mouse fibroblast survival, CellTiter-Glo 72 h.

Each structure is given as a SMILES string. Where “and” joins values, the source holds several entries; their conditions need not be identical. Equal values may be shown once. Results filed as inconclusive are left out. Calls of active or inactive are those of the source. Unless noted, the limit is not given here; nearly all actives have AC50 up to about 26 µM.

The term AC50 denotes the concentration at which the activity in the assay is half-maximal.

For `O=c1cc(O)c(Cl)c[nH]1`, the nuclear beta-catenin stimulation in assay [1] (at 10 µM) was -0.6% (inactive); in assay [1] (stimulation, at 2 µM) it was -0.5%. Moreover, the insulin secretion stimulation in assay [2] was -1.9% (inactive). The viability decrease in assay [3] is 28% (inactive). In [4], the tube area decrease was -18.9% (inactive). Moreover, in assay [5], the GLP1 secretion stimulation is -0.1% (inactive). The inhibition of viability in [6] is 27.8% (inactive). Besides, the viability decrease (inhibition) in assay [7] is 54.6% (active); in assay [8] it was 12.9% (inactive). The call in assay [9], in assay [10], in assay [11], in [12] and in [13] was inactive. Further, the fold change in assay [14] (setting [18]) was 0.957 (inactive); in assay [14] (setting [19]), 1.21. For the same compound, the cell count in assay [14] (setting [20]) amounted to 8010; in assay [14] (setting [21]), 8380. In addition, the z-score in assay [15] (setting [22]) was -0.106 (inactive); in assay [15] (setting [23]), -0.13.

Turning to `c1cnc2cc3c(cc2n1)C1CNCC3C1`, the nuclear beta-catenin stimulation is -1.2% (inactive) in assay [1] (at 10 µM) and -0.4% in [1] (stimulation, at 2 µM). Also, in [2], the insulin secretion stimulation is 0.7% (inactive). In addition, in [3], the viability decrease is -3.9% (inactive). In [4], the tube area decrease was 23.1% (inactive). The GLP1 secretion stimulation in assay [5] is -4% (inactive). In assay [6], the inhibition of viability is -2.57% (inactive). Further, the viability decrease (inhibition) is 9.4% (inactive) in assay [7] and -12.7% (inactive) in [8]. The compound was classed as inactive in assay [9], in assay [10], in [11], in assay [12] and in assay [13]. Moreover, the fold change in [14] (setting [18]) is 1.05 (inactive); in assay [14] (setting [19]), 1.76. Also, the results for the cell count in assay [14] (setting [20]) and in assay [14] (setting [21]) were 11200 and 10600, respectively. In [16], the z-score was 0.205 (inactive).

As to `CC(C)OC(=O)OCOP(=O)(CO[C@H](C)Cn1cnc2c(N)ncnc21)OCOC(=O)OC(C)C`, the nuclear beta-catenin stimulation in [1] (at 10 µM) is 6.3% (inactive); in assay [1] (stimulation, at 2 µM) it was 3%. The insulin secretion stimulation in [2] is 13.8% (inactive). In assay [3], the viability decrease is 2.2% (inactive). Also, the tube area decrease in assay [4] was 65.2% (active). For the same compound, in assay [5], the GLP1 secretion stimulation is -1.8% (inactive). For the same compound, the inhibition of viability in assay [6] was 32.1% (inactive). Further, the viability decrease (inhibition) is 22.7% (inactive) in assay [7] and 47.8% (inactive) in assay [8]. Further, the compound was called inactive in [10], in assay [17] and in assay [12].

In the case of `O=C(Nc1ccc(S(=O)(=O)N2CCOCC2)cc1)c1cc(Cl)ccc1NS(=O)(=O)c1ccc(Cl)s1`, the nuclear beta-catenin stimulation in assay [1] (at 10 µM) was 0.9% (inactive); in assay [1] (stimulation, at 2 µM), -0.5%. In [2], the insulin secretion stimulation is 3.7% (inactive). The viability decrease in [3] was 118% (active). The tube area decrease in assay [4] was 100% (active). Further, the GLP1 secretion stimulation in assay [5] was 39.8% (active). Besides, the inhibition of viability in [6] is 124% (active). In addition, the results for the viability decrease (inhibition) in assay [7] and in assay [8] were 158% (active) and 101% (active), respectively. Also, the call in assay [9], in assay [11] and in assay [13] was inactive.

For the compound `COc1ccc(-c2ccc3cc(C(=O)O)ccc3c2)cc1C12CC3CC(CC(C3)C1)C2`, the nuclear beta-catenin stimulation was 21.9% (inactive) in [1] (at 10 µM) and 32.2% in [1] (stimulation, at 2 µM). Also, the insulin secretion stimulation in assay [2] was 0.9% (inactive). For the same compound, the viability decrease in [3] was 118% (active). Besides, the tube area decrease in assay [4] was 99.5% (active). Also, in assay [5], the GLP1 secretion stimulation is -2.3% (inactive). In addition, the inhibition of viability in assay [6] is 123% (active). Moreover, the viability decrease (inhibition) in [7] is 159% (active); in assay [8], 102% (active). For the same compound, in assay [9], the AC50 is 3.32 µM (active). For the same compound, the result in assay [17], in [12] and in assay [13] was inactive. Further, the fold change in assay [14] (setting [18]) was 1.08 (inactive) and 1.16 (inactive); in assay [14] (setting [19]), 0.775 and 0.908. For the same compound, the cell count is 1330 and 1240 in [14] (setting [20]); 1230 and 1070 in assay [14] (setting [21]). The z-score in assay [15] (setting [22]) is -0.222 (inactive) and -1.26 (inactive); in [15] (setting [23]), 0.947 and 0.282.

With `CC(=O)OCC(=O)[C@@]12N=C(C)O[C@@H]1C[C@H]1[C@@H]3CCC4=CC(=O)C=C[C@]4(C)[C@H]3[C@@H](O)C[C@@]12C`, the nuclear beta-catenin stimulation in [1] (at 10 µM) was 1.5% (inactive); in [1] (stimulation, at 2 µM), 3.9%. The insulin secretion stimulation in assay [2] is 2.95% (inactive). Also, the viability decrease in [3] is 0.4% (inactive). Besides, the tube area decrease in assay [4] was 2.2% (inactive). The GLP1 secretion stimulation in [5] was 1.7% (inactive). Besides, in assay [6], the inhibition of viability is -21.6% (inactive). The viability decrease (inhibition) is 14.8% (inactive) in [7] and -6.8% (inactive) in assay [8]. The outcome in [9], in assay [10], in [17], in assay [12] and in [13] was inactive. In addition, the z-score in assay [15] (setting [22]) was 0.598 (inactive); in assay [15] (setting [23]) it was 1.06.

The values above are taken from PubChem BioAssay.
